In PubChem BioAssay (EPA / NIEHS) one finds outcome and AC50 data, which are given here for 27 compounds.

Inconclusive results are not listed. The source made the active and inactive calls. How the source made its calls: active means hit-call score of the fitted dose curve at least 0.9, where 1 is the maximum; inconclusive means response in the unintended direction; inactive means score below 0.9.

A short description of this assay: ACEA_AR_antagonist_AUC_viability: ACEA Biosciences xCELLigence Real-Time Cell Analysis on Androgen Receptor Antagonism for Viability (AID 2283776).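 Further: 22Rv1 human prostate cancer cells growing on impedance electrode plates; area under impedance growth curve at 80 h after dosing as viability; hits lower the growth signal relative to DMSO meaning cytotoxicity.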 In short, it runs like this: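 Real-time electrical impedance tracks 22Rv1 proliferation after continuous compound exposure (top 100 uM final, 1:4 steps, 8 concentrations). The 80 h area-under-curve serves as the cytotoxicity readout relative to DMSO.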
Regarding `CC(C)c1ccc(C(=O)N=C(N)N)cc1S(C)(=O)=O`, the compound was called inactive. `NCC1(Cc2noc(=O)[nH]2)CCCCC1`: the compound was called inactive. For `NCCO`, the compound was called inactive. `CCCCCCCCCCCCCCCCCC(=O)O`: the AC50 (as a rule, the concentration at which the activity in the assay is half-maximal) is 25 µM (active). Consider `COc1cc(S(=O)(=O)O)c(C)cc1N=Nc1c(O)ccc2cc(S(=O)(=O)O)ccc12`, for which the compound was called inactive. On to `CCCCCCCCCCCCCO`, for which the result was inactive. Still for that read-out and setting: the result for `C[Si]1(C)O[Si](C)(C)O[Si](C)(C)O[Si](C)(C)O1` reads “inactive”. On to `O=C(OCCCCCOC(=O)c1ccccc1)c1ccccc1`, for which the AC50 is 77.9 µM (active). As to `CCCCCCCCCCO`, the outcome was inactive.

On to `c1cc(-c2ccncc2)ccn1`, for which the call was inactive.

On to `C[C@]12C=CC(=O)C=C1CC[C@@H]1[C@@H]2C(=O)C[C@@]2(C)[C@H]1CC[C@]2(O)C(=O)CO`, for which the compound was called inactive.

With `Nc1ccc2c(c1)C(=O)c1ccccc1C2=O`, the AC50 was 14.1 µM (active). As for `CCOC(=O)C(C)(C)Oc1ccc(Cl)cc1`, the result was inactive. `CC=Cc1ccc(O)c(OC)c1`: the AC50 is 19.3 µM (active). For `CCCCCCOCCO`, the outcome was inactive. Same read-out and setting: as for `NS(=O)(=O)c1cc2c(cc1Cl)NCNS2(=O)=O`, the entry is “inactive”. As for `O=C(O)CCCCC(=O)O`, the AC50 was 3.82 µM (active). Regarding `Cc1nc(C)nc(N2C[C@@H](C)N(c3ccnc([C@@H](C)O)n3)[C@@H](C)C2)n1`, the result was inactive.

On to `C=CCc1ccc(O)c(OC)c1`, for which the result was inactive. Same read-out and setting: the result for `CC(=O)OCCOCCOCCOC(C)=O` reads “inactive”; that for `CCCCCCCCCCCC(=O)OC`, “inactive”; that for `CC1(C)CC(N=C=O)CC(C)(CN=C=O)C1` (configuration not stated), “inactive”. On to `CN1CCCC1=O`, for which the result was inactive. Consider `CCc1c(C(=O)NN2CCCCC2)nn(-c2ccc(Cl)cc2Cl)c1-c1ccc(Br)cc1`, for which the AC50 is 10.8 µM (active). As to `CCCCCCCC=O`, the compound was called inactive. For the compound `CC1(C)NC(=O)NC1=O`, the call was inactive. With `NC(=O)Cn1c(=O)cc(CCN2CCN(c3nccc4sccc34)CC2)c2ccc(F)cc21`, the AC50 was 12.1 µM (active).
